Results reported in PubChem BioAssay AID686978 (National Center for Advancing Translational Sciences (NCATS), 2013).
Several values for one entry are separate records, joined by “and”; a condition that tells them apart may be missing. Equal entries are not always repeated. Among all 420,000 compounds or so, about 64,000 (15%) were called active. Roughly 27% stayed inconclusive and do not appear here. Calls come from the whole dose curve; as a rule, active = well fitted inhibition curve with a large enough effect; inconclusive = small, poorly fitted or top-dose-only effect; inactive = flat fitted curve, though single readings scatter. Only a sample is shown. Where a structure was tested more than once in an assay, its records may differ in their call.

Assay: qHTS for Inhibitors of human tyrosyl-DNA phosphodiesterase 1 (TDP1): qHTS in cells in absence of CPT; note: nearly all actives have a fitted effect of over 55% in size
Conditions: DT40 Tdp1-/- hTDP1 cells, no CPT, ATP luminescence, 48 h; activity change, negative = growth inhibition: at 46.2 µM (top of the series)
Procedure, shortened: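 DT40 Tdp1-/-;hTDP1 cells, no CPT (DMSO vehicle only), 400 cells/well; compounds pin-transferred; ≥48 hr, 37 °C; CellTiter-Glo 30 min RT dark, luminescence read.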
% is set by controls: 0 for no effect and ±100 for the full control effect; potency is the fitted concentration of half-maximal effect.

| Compound | activity change, negative = growth inhibition | Potency |
| --- | --- | --- |
| COc1ccc2c(c1OC)C(=O)OC2Nc1nc(-c2ccccc2)cs1 (stereo not given) |  | 1.84 µM (active) |
| Cn1nc(-c2ccccc2)c(CSc2cccc(Cl)c2)c1Cl |  | 18.4 µM (active) |
| Cc1cccc(NC(=O)CSc2nnc(CCNC(=O)OC(C)(C)C)o2)c1C | -2.72% (inactive) |  |
| N#Cc1ccc(CN2CCN(CC(=O)Nc3ccccc3C(=O)NC3CC3)CC2)cc1 | 0.152% (inactive) |  |
| CN(C)S(=O)(=O)c1cccc(C(=O)Nc2cccnc2)c1 | -5.49% (inactive) |  |
| C=C1C(=O)[C@]23C[C@H]1CCC2[C@@]1(C)C(C[C@@H]3O)[C@](C)(C(=O)O)CC[C@@H]1O (stereo not given in full) |  | 6.51 µM (active) |
| Cc1ccc(CC2S/C(=C(/C#N)C(=O)N3CCOCC3)N(c3ccccc3)C2=O)cc1 (stereo not given) | -17.2% (inactive) |  |
| O=C(Cn1c(=O)sc2ccccc21)Nc1nc2c(s1)CCCC2 | -7.53% (inactive) |  |
| COC(=O)c1cc(OC)c(OC)cc1NC(=O)C1CCCO1 (stereo not given) | -11.9% (inactive) |  |
| N#C/C(=C\c1ccc(O)c(O)c1)C(N)=O |  | inactive and 29.9 µM (active) |
| Cc1cc(O)ccc1NC1=CC(=O)CC(C)(C)C1 | -10.4% (inactive) |  |
| COc1ccc(C2=NN(C(=O)CCC(=O)O)C(c3cccs3)C2)cc1OC (stereo not given) | -3.18% (inactive) |  |
| C=CCN1CCN(C(=O)CCCc2ccccc2)CC1 | 3.73% (inactive) |  |
| CCCCNC(=O)OC(C)CNC(=O)OC (stereo not given) | 12.1% (inactive) |  |
| CCOC(=O)c1sc(NC(=O)CSc2ncccn2)c(C#N)c1C | -16% (inactive) |  |
| CCO[C@H]1OC(C(=O)NCc2ccccc2)=C[C@@H](c2coc3ccccc3c2=O)[C@@H]1CCCO |  | 9.2 µM (active) |
| C=CCNC(=S)N/N=C/c1ccc(C)s1 |  | 7.31 µM (active) |
| Cc1ccc(/C=C/C(=O)Nc2ccc([N+](=O)[O-])c(NC(=O)/C=C/c3ccc(C)o3)c2)o1 |  | 11.6 µM (active) |
| COc1ccc(/C(O)=C2/C(=O)C(=O)N(CCCN(C)C)C2c2ccccc2)cc1OC (stereo not given) | -4.33% (inactive) |  |
| Cn1ccc(NC(=O)Nc2ccc(Cl)cc2)n1 | -0.619% (inactive) |  |

| Compound | activity change, negative = growth inhibition | Potency |
| --- | --- | --- |
| O=C(Cc1c(F)cccc1Cl)N1CCN(C(=O)c2ccco2)CC1 | -11.5% (inactive) |  |
| CCOC(=O)c1nnn(-c2nonc2-n2cccc2)c1CN1CCC(C(=O)OCC)CC1 |  | 18.4 µM (active) |
| CNC(=O)NCCN1CCCC1=O | -19.7% (inactive) |  |
| CCCC1OC23CCCCC2C(C#N)(C#N)C1(C#N)C(=N)O3 (stereo not given) |  | 5.8 µM (active) |
| COc1cccc(N2CC(NC(=O)/C=C\c3ccccc3)CC2=O)c1 (stereo not given) | -25.4% (inactive) |  |
| CC1=NNC(=O)C1Cc1c(Cl)cccc1Cl (stereo not given) | -29% (inactive) |  |
| Cn1cc(C(=O)NCc2ccccc2F)cn1 | -12.8% (inactive) |  |
| OCCCC1CCCCN1Cc1nc(Cc2ccccc2Cl)no1 (stereo not given) | 10.4% (inactive) |  |
| CCNC(=O)N1CCNC(=O)C1CC(=O)Nc1ccc(C(=O)OCC)cc1 (stereo not given) | 4% (inactive) |  |
| COCCCN(C(=O)Cn1ncc2c(=O)oc3ccc(C)cc3c21)C(C)c1ccncc1 (stereo not given) | -2.45% (inactive) |  |
| O=C(N/C(=C\c1ccc(O)cc1)C(=O)N1CCCCC1)c1ccccc1 | 12.8% (inactive) |  |
| COC(=O)Cn1cc(C(=O)c2cccs2)c2ccccc21 | -9.78% (inactive) |  |
| CCOc1ncccc1C(=O)OCC(=O)c1c[nH]c2ccccc12 | 10.8% (inactive) |  |
| COc1ccc(-c2nc3n(c2Br)CCC3)cc1 | -21.5% (inactive) |  |
| COc1ccc(C2C(C(C)=O)=C(O)C(=O)N2CCc2c[nH]c3ccccc23)cc1 (stereo not given) | -14.6% (inactive) |  |
| COc1cc(/C=C2\CCCc3c2nc2ccccc2c3C(=O)O)cc(Cl)c1O | 10.6% (inactive) |  |
| O=S(=O)(/C=C/c1ccccc1)N1CCNCC1 | -15.3% (inactive) |  |
| COc1ncnc2sc3c(c12)CCCC3 | -6.77% (inactive) |  |
| Cc1ccccc1OCCOc1ccc([N+](=O)[O-])cc1/C=N/n1cnnc1 |  | 1.46 µM (active) |
| Cc1ccc(C(=O)NNC(=O)C(C)Oc2ccc3ccccc3c2)o1 (stereo not given) | -21.3% (inactive) |  |

| Compound | activity change, negative = growth inhibition | Potency |
| --- | --- | --- |
| COCCCNC(=S)NNC(=O)C(O)(c1ccccc1)c1ccccc1 | -6.89% (inactive) |  |
| CSc1nc(-c2ccco2)nn1C(=O)CCc1ccccc1 | -2.42% (inactive) |  |
| CCOC(=O)N1CCN(C(=O)C[C@@H]2C[C@@]3(C(=O)OC)CCCCC=C3N(CCC3=CCCCC3)C2=O)CC1 |  | 16.4 µM (active) |
| COc1ccc(S(=O)(=O)N2CCN(C(=O)c3cccs3)CC2)cc1OC | -24.8% (inactive) |  |
| CCOC(=O)[C@]12CCCC=C1N(CCC1=CCCCC1)C(=O)[C@H](CC(=O)N1CCCCC1)C2 |  | 5.17 µM (active) |
| CS(=O)(=O)N(CC(=O)N1CCc2ccccc2C1)c1ccc(Br)cc1 | -22.6% (inactive) |  |
| Cc1ccc(NC(=O)c2cn3c4c(ccc(Cl)c4c2=O)OC(C)C3)cc1C (stereo not given) | -2.41% (inactive) |  |
| C/C(=N\NC(=O)c1nc(C)cc(C)n1)c1ccccc1 | -13.8% (inactive) |  |
| O=C(NC1CCCCC1)c1cc(C2CC2)on1 | 15.4% (inactive) |  |
| COc1ccc(C=C2CCC3C(CCCC34OCCO4)C2=O)cc1 (stereo not given) |  | 23.1 µM (active) |
| Cc1cc(-c2ccc(S(=O)(=O)N3CCN(c4cccc(C(F)(F)F)c4)CC3)s2)on1 | -7.52% (inactive) |  |
| Cc1nc(N2CCN(c3ccccn3)CC2)c2c(C)c(C(=O)Nc3ccc(F)cc3)sc2n1 |  | 20.6 µM (active) |
| CN(Cc1ccccc1)C(=O)c1ccc(NC2=NC3CS(=O)(=O)CC3S2)cc1 (stereo not given) | -0.188% (inactive) |  |
| Cc1ccccc1OCCC(=O)OCC(=O)NCCc1ccc(S(N)(=O)=O)cc1 | 10.2% (inactive) |  |
| Cc1nc2ccc(NC(=S)N3CCC(C)CC3)cc2nc1C | -18.5% (inactive) |  |
| COC(=O)[C@]1(C)CCC[C@@]2(C)C3CC[C@]4(OC(C)=O)C[C@@]3(CCC21)CC4=NO (stereo not given in full) |  | 16.4 µM (active) |
| CC(C)CCN1CCC(C)(NC(=O)c2ccccc2)C1=O (stereo not given) | -16.2% (inactive) |  |
| O=C(NC1=NCCS1)[C@H](Cc1ccccc1)N1C(=O)c2ccccc2C1=O | -17.9% (inactive) |  |
| COc1cccc(N=c2oc3c(C)ncc(CO)c3cc2C(N)=O)c1 | -18.9% (inactive) |  |
| Cc1cccc(NC(=O)CCn2c(=O)oc3ccccc32)c1 | 5.57% (inactive) |  |
